A number with no mark means an inactive call. The rule behind the calls is not given here.
tested on: HIV-1 nucleocapsid protein NCp7 (binding to TG oligonucleotide); experiment: HIV Nucleocapsid (AID 346); settings: HIV-1 NC / fluorescein-TGTGTGTG probe, fluorescence polarization;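 note: potency is for inhibitors that block NC binding and lower polarization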
Method in brief: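 Fluorescence polarization binding of 100 nM HIV-1 NC to 10 nM fluorescein-labelled TG4xF oligonucleotide. Buffer was Hepes pH 7.5 with 250mM NaCl, 1uM ZnCl2, TCEP and 2-mercaptoethanol. Compounds were incubated 1 hr at room temperature before the read.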
Potency is the fitted concentration of half-maximal effect.

| Compound | Potency [µM] |
| --- | --- |
| COc1cccc(Cn2c(=O)c(-c3cccs3)nc3cnc(N4CCOCC4)nc32)c1 | > 20 |
| NCCn1c(=O)c(CCc2ccccc2)nc2cncnc21 | > 20 |
| O=C(c1cnccn1)N1CCC[C@@]2(CCN(C(c3ccccc3)c3ccccc3)C2)C1 | > 20 |
| O=C(c1ccco1)N1CCC2(CC1)CCN(c1ccccc1)CC2 | > 20 |
| COc1ccccc1CNc1cc(-c2ccc(C(=O)N(C)C)cc2)ncn1 | > 20 |
| COc1cccc(-c2nc(NC3CC3)c3ccccc3n2)c1 | > 20 |
| N#Cc1cccc(-c2nc3cnc(N4CCOCC4)nc3n(C3CC3)c2=O)c1 | > 20 |
| O=C(Nc1ccccc1)N1CC2(CCN(S(=O)(=O)c3ccccc3)CC2)C1 | > 20 |
| CN1CCN(c2nc(-c3ccccc3C(F)(F)F)nc3ccccc23)CC1 | > 20 |
| CC(=O)N1CCC2(CC1)CN(C(c1ccccc1)c1ccccc1)C2 | > 20 |
| CN1CCN(c2ncncc2-c2ccccc2Cl)CC1 | > 20 |
| COCCn1c(=O)c(-c2cccc(C#N)c2)nc2cnc(OCc3ccccc3)nc21 | > 20 |
| COc1cccc(Cn2c(=O)c(-c3cc(F)cc(F)c3)nc3cnc(N(C)C)nc32)c1 | > 4 |
| Cc1nc2cnc(N(C)C)nc2n(C2CC2)c1=O | > 20 |
| COc1ccc(C(=O)N2CCC3(CCCN(Cc4ccncc4)C3)CC2)cc1 | > 20 |
| Cc1noc(C)c1C(=O)N1CCC[C@@]2(CCN(C(=O)Nc3cccc(F)c3)C2)C1 | > 20 |
| COC(=O)N1CCC2(CCN(C(=O)Nc3cccc(F)c3)CC2)CC1 | > 20 |
| COCCn1c(=O)c(-c2ccc(F)cc2)nc2cncnc21 | > 20 |
| O=C(c1cccc(F)c1)N1CCC2(CC1)CCN(C(c1ccccc1)c1ccccc1)CC2 | > 20 |
| FC(F)(F)c1ccccc1-c1nc(NC2CC2)c2ccccc2n1 | > 20 |

| Compound | Potency [µM] |
| --- | --- |
| COc1ccccc1CN1CC[C@@]2(CCCN(C(=O)c3ccco3)C2)C1 | > 20 |
| COc1ccc(-c2nc3cnc(N4CCNCC4)nc3n(CCC#N)c2=O)cc1 | > 20 |
| Cc1nc2cncnc2n(Cc2ccc(F)cc2)c1=O | > 20 |
| CN(C)C(=O)c1ccc(-c2cncnc2Nc2ccccc2)cc1 | > 20 |
| O=C(c1cccc(F)c1)N1CCC2(CC1)CN(c1ccncc1)C2 | > 20 |
| CS(=O)(=O)Nc1cccc(-c2nccc(Nc3ccc(F)cc3)n2)c1 | > 20 |
| N#Cc1cccc(NC(=O)N2CCC3(CC2)CCN(C(=O)c2cnccn2)CC3)c1 | > 20 |
| CN(Cc1ccco1)c1cc(-c2cccc(C#N)c2)ncn1 | > 20 |
| COc1cccc(-c2cncnc2NCc2cccs2)c1 | > 20 |
| N#Cc1cccc(NC(=O)N2CCC3(CC2)CCN(C(=O)c2cccc(F)c2)CC3)c1 | > 20 |
| CCNc1ncc2nc(-c3ccccc3)c(=O)n(Cc3cccc(OC)c3)c2n1 | > 20 |
| COc1ccccc1CN1CC[C@@]2(CCCN(C(=O)c3cccn3C)C2)C1 | > 20 |
| Cc1ccccc1-c1nc(Nc2ccncc2)c2ccccc2n1 | > 20 |
| O=c1c(CCc2ccccc2)nc2cnc(N3CCNCC3)nc2n1Cc1ccc(F)cc1 | > 20 |
| Cc1noc(C)c1-c1nccc(N2CCN(C)CC2)n1 | > 20 |
| CC(=O)NCCNc1nc(-c2cccc(C#N)c2)nc2ccccc12 | > 20 |
| CN(C)c1ncc2nc(-c3cccs3)c(=O)n(-c3ccccc3)c2n1 | > 4 |
| COc1ccc(C(=O)N2CCC[C@@]3(CCN(Cc4nccs4)C3)C2)cc1 | > 20 |
| CC(=O)N1CCC[C@@]2(CCN(c3ccccc3)C2)C1 | > 20 |
| COc1ccc(CNc2nc(-c3ccc4c(c3)OCO4)nc3ccccc23)c(OC)c1 | > 20 |
